High-throughput results as filed in PubChem BioAssay.
Shown are actives, neighbours in structure and some others; about 7.5% of the full set was active somewhere.
FLuc counter – qHTS profiling assay for firefly luciferase inhibitor/activator using purifed enzyme and Km concentrations of substrates (counterscreen for miR-21 project). Luciferin 4-monooxygenase (Photinus pyralis), P08659. purified FLuc, Km substrates, luminescence inhibition. 360,000 compounds, 6.9% hits. AID 588342, 2011. Potency, µM (doses to about 57.5 µM), for inactives: top-dose activity change, negative = inhibition, usual class: inhibitors;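 further: plate controls were vehicle for no effect and reference inhibitor for full effect; nearly all actives have a fitted effect of over 55% in size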
Target sequence (P08659 whole entry, looked up): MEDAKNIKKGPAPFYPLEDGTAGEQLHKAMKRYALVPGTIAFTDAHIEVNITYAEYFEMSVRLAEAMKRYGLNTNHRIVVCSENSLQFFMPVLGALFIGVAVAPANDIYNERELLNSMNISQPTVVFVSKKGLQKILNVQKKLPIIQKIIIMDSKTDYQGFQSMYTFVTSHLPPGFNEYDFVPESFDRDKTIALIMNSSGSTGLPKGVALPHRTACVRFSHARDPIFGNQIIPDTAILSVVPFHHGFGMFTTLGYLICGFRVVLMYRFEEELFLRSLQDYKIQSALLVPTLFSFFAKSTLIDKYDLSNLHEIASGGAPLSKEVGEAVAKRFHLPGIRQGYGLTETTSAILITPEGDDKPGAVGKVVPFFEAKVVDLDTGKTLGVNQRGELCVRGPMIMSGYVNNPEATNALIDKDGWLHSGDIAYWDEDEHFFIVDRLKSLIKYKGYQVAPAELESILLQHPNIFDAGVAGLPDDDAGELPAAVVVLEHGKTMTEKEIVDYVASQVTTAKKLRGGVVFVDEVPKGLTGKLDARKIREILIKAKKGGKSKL
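Purified P. pyralis luciferase, 10 nM final, with Km-level 10 uM D-luciferin and 10 uM ATP in 50 mM Tris acetate pH 7.5, 10 mM Mg acetate, 0.01% Tween-20, 0.05% BSA; 6-point qHTS titration about 60 µM downward; luminescence read.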
NPC1 prom act – qHTS Assay for NPC1 Promoter Activators. Huh7 NPC1 promoter luciferase reporter, 24 h. 320,000 compounds, 2.4% hits. Potency, µM (series often up to 9.22 µM), inactives show top-dose activation, actives largely listed as activators. AID 485313, 2010; further: % of control where 0% means no effect; nearly all actives have a fitted effect of over 60% in size
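Cells: Huh7 expressing luciferase under the NPC1 promoter, 1500/well. Seeded 2 h, compound added, incubated 24 h at 37 °C. Luciferase reagent, 10 min ambient, then luminescence.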
Rab9 prom act – qHTS Assay for Rab9 Promoter Activators. Potency, µM (highest dose often 9.22 µM), inactives show at the top dose activation, negative = inhibition, usual class: activators. AID 485297, 2010. Huh7 Rab9 promoter-luciferase reporter, luminescence, 24 h. 320,000 compounds, 2.8% hits; further: % of control where 0% means no effect; nearly all actives have a fitted effect of over 60% in size
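Measured in stably transfected Huh7 cells bearing a Rab9 promoter–luciferase construct: 24 h compound treatment at 37 °C, followed by luminescence detection.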
ELG1 genotoxic – qHTS screen for small molecules that induce genotoxicity in human embryonic kidney (HEK293T) cells expressing luciferase-tagged ELG1; Potency, µM (doses to about 46 µM), for the others: at the top dose activity change, positive = activation, hits mostly activators; AID 504466, 2011; 330,000 compounds, 1.3% hits; HEK293T ELG1-luciferase reporter, luminescence, 16 h; further: % of control where 0% means no effect; nearly all actives have a fitted effect of over 60% in size
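DMSO vehicle served as control against compound-treated ELG1-luciferase HEK293T cells; exposure lasted 16 hr at 37 °C and 5% CO2, followed by ONE-Glo luminescence detection after 30 min.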
SMN2 splice up – qHTS Assay for Enhancers of SMN2 Splice Variant Expression; HEK293 SMN2-luciferase splicing reporter, luminescence, 30-36 h; AID 1458, 2008; Potency, µM (titrated, usually from 46.1 µM), without a hit: top-dose activity change, positive = activation, usual class: activators; 210,000 compounds, 2.8% hits; further: % of control where 0% means no effect; nearly all actives have a fitted effect of over 55% in size
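HEK293 cells carry an SMN2 minigene-luciferase reporter in which exon 7 inclusion puts luciferase in frame. Cells were seeded at 2000 cells/well, attached for 10-12 hours, then exposed to compounds for 30-36 hours at 37C before ONE-Glo luminescence.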
Luc counter – Counterscreen for Luciferase (Kinase-Glo TM) Inhibition | Potency, µM (highest dose often 38.3 µM), for the others: at the highest dose activity change, negative = inhibition, actives largely listed as inhibitors | 200,000 compounds, 0.28% hits | AID 1379, 2008 | Kinase-Glo luciferase, ATP luminescence, 8 min; further: on the % scale 0 is the no-effect control and ±100 the full control effect; nearly all actives have a fitted effect of over 60% in size
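Recombinant Kinase-Glo luciferase, 10 uM ATP (linear range), luciferin; imidazole pH 7.2 / KCl / MgCl2 / Tween / BSA buffer; 8 min RT; luminescence.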
Starred values were filed as active, the others as inactive; ? = inconclusive; . = not tested or not shown; [ ] = dose if it differs, or a comment. The call rests on the fitted dose curve; in most records, active means well fitted curve in the direction sought with a large enough effect; inconclusive means small, poorly fitted or top-dose-only effect, or another doubt; inactive means no such curve, though single readings can be large; an effect the other way counts as inactive or inconclusive. Potency means the concentration at half of the fitted maximal effect.

SMILES	FLuc counter	NPC1 prom act	Rab9 prom act	ELG1 genotoxic	SMN2 splice up	Luc counter
CCN1CCCC1CNC(=O)c1ccc2c(c1)NC(=O)/C(=C\c1ccc(C)cc1)S2 (configuration not stated)	21µM*	0%	-2%	?	.	.
COCCNc1c(-c2ccc(OC)c(OC)c2)nc2ccc(Cl)cn12	-3%	-3%	-2%	-6%	.	-1%
Cc1ccccc1-c1nc(-c2ccc(NC(=O)c3ccc4c(c3)OCO4)cc2)no1	?	21%	1%	?	-14%	-19%
NS(=O)(=O)c1ccc(NC(=O)CSc2nnc(-c3ccc(O)cc3)o2)cc1	?	-3%	7%	5%	.	.
CCN1C(=O)c2ccccc2Sc2ccc(NC(=O)c3ccc(C)c(F)c3)cc21	-11%	.	.	.	.	.
CN(C)c1ccc(/C=N/N=C2/NC(=O)/C(=C/c3ccc([N+](=O)[O-])cc3)S2)cc1	0.11µM*	?	?	5%	28%	-3%
O=C(NCCSc1ccccc1)c1cncc(Br)c1	21µM*	?	?	15µM*	?	1%
Cc1nc2ccc(-c3nc4ccccc4o3)cc2[nH]1	2.4µM*	0.71µM*	0.45µM*	?	?	-12%
Cc1cc(NC(=O)c2sc(Nc3ccc(F)cc3)nc2N)no1	-14%	18%	25%	5%	24%	0%
COc1ccc(Nc2ccc(OC)cc2)cc1	19µM*	?	?	.	.	.
CCOC(=O)c1ccccc1NC(=O)CSc1nnc(Cc2cccn2C)n1-c1ccc(F)cc1	1%	1%	3.2µM*	-4%	-15%	2%
CCCc1ccc(-c2ccc(-c3noc(-c4ccncc4)n3)cc2)nc1	?	-9%	-7%	-3%	.	.
O=c1[nH]ncc(N/N=C\c2ccc(O)cc2O)c1Cl	?	0%	-1%	?	23%	-8%
COc1cc(/C=N/NC(=O)c2cc3ccccc3[nH]2)ccc1O	17µM*	2%	7%	-11%	.	.
CC(C)(C)c1ccc(-c2nc(C#N)c(NCCCn3ccnc3)o2)cc1	21µM*	-4%	-1%	-2%	.	.
Cc1noc(C)c1C(=O)Nc1nnc(-c2ccccc2)s1	15µM*	5%	6%	2%	-22%	0%
CNc1nc(NCc2ccccc2)nc(N)c1[N+](=O)[O-]	6%	-2%	-1%	18µM*	.	.
COC(=O)[C@@]1(Cc2ccccc2)[C@H]2c3cc(C(=O)N(C)C)n(Cc4nc5ccccc5[nH]4)c3C[C@H]2CN1C(=O)c1ccccc1	.	.	.	.	-9%	-3%
CC(C)CCOCc1nc2sc3c(c2c(=O)[nH]1)CCC(C)C3 (configuration not stated)	-13%	20%	20%	?	-34%	-2%
CC1CCn2c(nc3cc(C(=O)NCCc4ccccc4)ccc32)C1 (configuration not stated)	9.5µM*	.	.	.	.	.
CCSc1nnc2n(-c3cccc(C)c3)c(=O)c3c4c(sc3n12)CCCC4	6%	.	.	.	-3%	.
COc1ccc(C(=O)COc2ccccc2C#N)cc1	?	2.8µM*	3.2µM*	?	.	.
Cc1ccc(CCNC(=O)c2cc3c(=O)oc4ccccc4c3s2)cc1	2%	.	.	.	1%	.
Cc1ccc(-c2oc3ccccc3c(=O)c2O)cc1	?	25%	27%	23µM*	6%	-3%
Cc1ccc(NC(=O)Nc2ccc3c(c2)nnn3C)cc1C	-7%	?	?	13%	.	.
SMILES	FLuc counter	NPC1 prom act	Rab9 prom act	ELG1 genotoxic	SMN2 splice up	Luc counter
CCOC(=O)c1ccc(CN(Cc2ccccc2C)S(=O)(=O)c2ccc(C(C)(C)C)cc2)cc1	1%	.	.	.	.	.
CN(C)Cc1ccccc1-c1nc(N(C)Cc2ccco2)c2ccccc2n1	.	.	.	.	-8%	1%
COc1ccc(-c2nsc3c(N4CCCCC4C)ncnc23)cc1 (configuration not stated)	0.34µM*	-29%	-44%	-9%	-73%	-6%
Nc1ccc2oc(-c3ccccc3Cl)nc2c1	1.3µM*	?	0.45µM*	3.7µM*	2.8µM*	-10%
COc1ccc(/C(N)=N/OC(=O)c2cccc([N+](=O)[O-])c2)cc1OC	?	1%	-1%	?	-13%	20%
CC(=O)c1cc(Cl)ccc1OCC(=O)NC1CCCC1	17µM*	?	?	-1%	.	.
Cc1cc(C(=O)CSc2nc(N)cc(N)n2)c(C)n1-c1cccc(F)c1	24µM*	3%	-5%	-2%	-37%	-1%
Cc1ccc2c(CC(=O)Nc3ccc(S(=O)(=O)N4CCCCC4)cc3)coc2c1C	1%	.	.	.	6%	.
CCOc1ccc(C(=O)Cc2cc3cccc(OC)c3oc2=O)cc1	?	1%	1%[1.84 µM]	3%	.	.
O=C(Nc1nc2ccc(S(=O)(=O)N3CCCC3)cc2s1)c1ccccn1	?	26%	?	-7%	-22%	2%
Cc1ccc(NC(=O)CCn2cnc3cc(C)c(C)cc32)cc1	-11%	-1%	-1%	-2%	-5%	3%
N#Cc1ccc(OCC(=O)Nc2cccc(S(=O)(=O)NC3=NCCCCC3)c2)cc1	?	-2%	-1%	-1%	.	.
O=C(O)CSCC(=O)Nc1ccc(-c2nc3ccccc3s2)cc1	3µM*	29%	?	?	.	.
CC(C)C[C@@H](CC(=O)N[C@@H](CCC(=O)O)CC(=O)O)NC(=O)[C@@H]1CCCC[C@H]1NC(=O)C[C@H](CCCN)NC(=O)C[C@H](Cc1ccccc1)NC(=O)[C@@H]1CNCC[C@H]1N	.	.	.	.	4%	-2%
Cc1cc(C)c2c(N)c(C(=O)c3ccc(Br)cc3)oc2n1	?	-1%	0%	-3%	.	.
COc1ccccc1C(=O)Nc1ccccc1C(=O)OCc1cc(=O)n2ccsc2n1	-3%	.	.	.	.	.
COc1cccc2cc(-c3nc4sc5c(c4c(=O)[nH]3)CCC(C(C)(C)C)C5)c(=O)oc12 (configuration not stated)	-16%	.	.	.	.	.
Cc1ccc(N=Cc2sc(O)c3ccccc23)c(C)c1	?	?	1µM*	11%	11µM*	1%
CC(=O)c1ccc(NC(=O)NNS(=O)(=O)c2ccc([N+](=O)[O-])cc2)cc1	4%	0%	11%	1%	.	.
COc1ccc(N=Nc2ccc3ccccc3c2)c(O)c1	0.38µM*	3.2µM*	4µM*	0.92µM*	.	.
CCn1c(NC(=O)c2ccc(F)cc2)c2ccccc2nc1=O	5%	-5%	0%	0%	-1%	2%
CC(=O)Nc1ccc(S(=O)(=O)Nc2cccc(NC(=O)c3ccco3)c2)cc1	-7%	-5%	-1%	-4%	0%	1%
CCOc1ccccc1NCc1cc(=O)oc2cc(C)ccc12	?	-1%	-1%	2%	.	.
CCOc1ccc(NC(=S)NC23CC4CC(CC(C4)C2)C3)cc1	-1%	-1%	0%	2%	.	.
